Assay results reported in PubChem BioAssay (Tox21).
Inconclusive results are not listed. More than one record can exist for a structure, and the calls need not agree. The source made the active and inactive calls. The call rests on the fitted dose curve.

Target: Peroxisome proliferator-activated receptor gamma (Homo sapiens) (UniProt P37231)
Assay: qHTS assay to identify small molecule antagonists of the peroxisome proliferator-activated receptor gamma (PPARg) signaling pathway (AID 743191); further: nearly all actives have a fitted effect of over 30% in size
Conditions: HEK293H PPARg-UAS-bla, beta-lactamase ratio, antagonist, 17 h; series mostly up to 62.6 µM; ratio activity, negative = inhibition: at the top concentration
Description: U.S. Tox21 Program National Center for Advancing Translational Sciences [NCATS] NIH Chemical Genomics Center [NCGC] U.S. Environmental Protection Agency [EPA] National Institutes of Environmental Health Sciences [NIEHS] National Toxicology Program [NTP] U.S. Food and Drug Administration [FDA] Tox21 Assay Overview: The peroxisome proliferator-activated receptors (PPARs) are lipid-activated transcription factors of the nuclear receptor superfamily with three distinct subtypes namely PPAR alpha, PPAR delta (also called PPAR beta) and PPAR gamma (PPARg). All these subtypes heterodimerize with Retinoid X receptor (RXR) and these heterodimers regulate transcription of various genes. PPAR-gamma receptor (glitazone receptor) is involved in the regulation of glucose and lipid metabolism. To identify the compounds that inhibit PPAR-gamma signaling, GeneBLAzer PPAR gamma UAS-bla HEK293H cell line (Invitrogen, Carlsbad, CA, USA) containing a beta-lactamase reporter gene under control of an Upstream Activator Sequence (UAS) was used to screen the Tox21 compound library.
Tox21 Assay Protocol Summary: PPARg-bla cells were dispensed at 3000 cells/6uL/well in 1536-well black wall/clear bottom plates using a Multidrop Combi (Thermo Fisher Scientific, Waltham, MA) dispenser. After the assay plates were incubated at 37C and 5% CO2 for 5 h, 23 nL of compounds dissolved in DMSO, positive controls or DMSO only was transferred to the assay plate by a Pintool station (Kalypsys, San Diego, CA). The assay plates were incubated at 37C for 17 h. After 1 uL of LiveBLAzerTM B/G FRET substrate was added using a Bioraptr Flying Reagent Dispenser (FRD) workstation (Beckman Coulter, Indianapolis, IN, USA), the plates were incubated at room temperature for 1 h, and fluorescence intensity was measured by an Envision plate reader (PerkinElmer, Shelton, CT).
On the % scale 0 is the no-effect control and ±100 the full control effect; potency means the concentration at half of the fitted maximal effect.

Sequence of Peroxisome proliferator-activated receptor gamma (Homo sapiens) (P37231 whole entry, looked up): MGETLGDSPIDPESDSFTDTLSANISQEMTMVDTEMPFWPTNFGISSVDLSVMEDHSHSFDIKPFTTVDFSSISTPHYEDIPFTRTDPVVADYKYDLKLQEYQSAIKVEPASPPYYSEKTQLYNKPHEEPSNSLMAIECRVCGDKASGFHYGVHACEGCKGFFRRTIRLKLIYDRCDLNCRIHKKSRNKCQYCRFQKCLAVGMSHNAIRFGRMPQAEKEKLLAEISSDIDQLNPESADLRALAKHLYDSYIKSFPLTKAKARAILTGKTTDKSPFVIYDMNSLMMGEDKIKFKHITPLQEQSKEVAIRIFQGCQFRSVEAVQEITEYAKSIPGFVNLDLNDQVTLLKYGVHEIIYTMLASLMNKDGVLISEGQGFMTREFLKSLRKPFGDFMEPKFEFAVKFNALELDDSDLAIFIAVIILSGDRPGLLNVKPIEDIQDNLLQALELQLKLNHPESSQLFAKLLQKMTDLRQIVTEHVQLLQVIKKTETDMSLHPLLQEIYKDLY

SMILES	ratio activity, negative = inhibition	Potency
CCC1(C2=NCCN2)Cc2ccccc2O1 (stereo not given)	-1.17% (inactive)	
CCN(C(C)=O)c1cccc(-c2ccnc3c(C#N)cnn23)c1	10.4% (inactive)	
C=CCSSCC=C	-2.08% (inactive)	
CCCC[N+]1(C)[C@@H]2CC(OC(=O)[C@H](CO)c3ccccc3)C[C@H]1[C@@H]1O[C@@H]12 (stereo not given in full)	7.49% (inactive)	
CC(C)[C@@H](C(=O)O[C@@H](C#N)c1cccc(Oc2ccccc2)c1)c1ccc(Cl)cc1	22.3% (inactive)	
CCOC(C(=O)OCCN(C)C)(c1ccccc1)c1ccccc1	-6.01% (inactive)	
C=CCOC(=O)C(C)(C)OC(=O)c1cc(-n2c(=O)cc(C(F)(F)F)n(C)c2=O)ccc1Cl	3.74% (inactive)	
CCCC(C)(COC(N)=O)COC(=O)NC(C)C (stereo not given)	19.6% (inactive)	
CCCCC(CC)CO[N+](=O)[O-] (stereo not given)	12.8% (inactive)	
CCOc1cccc(C2(N3CCN(c4ccccc4)CC3)CCC(C)CC2)c1 (stereo not given)	1.11% (inactive)	
NC(=O)CF	-0.0775% (inactive)	
O=C(N/N=C/c1ccc([N+](=O)[O-])o1)c1cc([N+](=O)[O-])cc([N+](=O)[O-])c1O	9.92% (inactive)	
C[N+]1(CCC(C(N)=O)(c2ccccc2)c2ccccc2)CCCCC1	17.9% (inactive)	
COCc1cnc(C2=NC(C)(C(C)C)C(=O)N2)c(C(=O)O)c1 (stereo not given)	-0.197% (inactive)	
C=CCN1C[C@H](C)N([C@H](c2ccc(C(=O)N(CC)CC)cc2)c2cccc(OC)c2)C[C@H]1C	10.6% (inactive)	
CCCCCCCCCCCCN=C(N)N	-16.9% [at 2.7 µM] (inactive)	
CCC(=O)O[C@@H]1C=C2CCC3C(CCC4(C)C3CC[C@@H]4OC(=O)CC)C2CC1 (stereo not given in full)	10.4% (inactive)	
O=S(=O)(Cl)Cl	0.087% (inactive)	
Cc1ccccc1	-11.3% (inactive)	
CN1C[C@H](C(=O)N[C@]2(C)O[C@@]3(O)[C@@H]4CCCN4C(=O)[C@H](Cc4ccccc4)N3C2=O)C=C2c3cccc4[nH]cc(c34)C[C@H]21		43.8 µM (active) and inactive

SMILES	ratio activity, negative = inhibition	Potency
N#CC(C#N)=C(C#N)C#N	-5.12% [at 81.1 µM] (inactive)	
C[N+](C)(C)CC1CO1 (stereo not given)	-5.76% (inactive)	
CC(CC(C(N)=O)(c1ccccc1)c1ccccc1)N(C)C (stereo not given)	5.65% (inactive)	
Nc1ccc2c(c1)Cc1ccccc1-2	-8.75% (inactive)	
CC(C)c1ccc(OP(=O)(Oc2ccc(C(C)C)cc2)Oc2ccc(C(C)C)cc2)cc1		38.9 µM (active)
CCC[N+](CCC)(CCC)CCC	-1.5% (inactive)	
C[N+]1(CCF)[C@@H]2CC[C@H]1CC(OC(=O)C(O)(c1ccccc1)c1ccccc1)C2 (stereo not given in full)	7.55% (inactive)	
C[C@]12CC[C@H]3[C@@H](CCC4=CC(=O)CC[C@@H]43)[C@@H]1CC[C@@H]2OC(=O)CCc1ccccc1	3.15% (inactive)	
CCC1(CCC(C)C)C(=O)NC(=O)NC1=O	15.1% [at 81.1 µM] (inactive)	
COC1=CC(=O)O[C@@H](/C=C/c2ccc3c(c2)OCO3)C1	-25.5% (inactive)	
CCNC(=O)NC(=O)/C(C#N)=N/OC	8.69% (inactive)	
CCC(C)(C)O	-3.64% (inactive)	
CCSCc1ccccc1OC(=O)NC	-6% (inactive)	
O=[N+]([O-])O[C@H]1CO[C@H]2[C@@H]1OC[C@H]2O[N+](=O)[O-]	3.61% (inactive)	
Cc1ccc(N)c(C)c1		inactive
CCOC(=O)C1OC1(C)c1ccccc1 (stereo not given)	8.25% (inactive)	
CC(C)(C)N(NC(=O)c1ccc(Cl)cc1)C(=O)c1ccccc1	-19.4% (inactive)	
CC(C)(C)NCC(O)c1ccccc1Cl (stereo not given)	-1.41% (inactive)	
CC(C)CCCCCCCOC(=O)c1ccccc1C(=O)OCCCCCCCC(C)C	0.691% (inactive)	
Clc1ccc2ccccc2c1	22.7% [at 81.1 µM] (inactive)	
